KCNQ2 block – rat KCNQ2 potassium channel inhibitors, primary screen, cell-based, CHO-K1, FluxOR thallium flux, B-score; Potassium voltage-gated channel subfamily KQT member 2 (Rattus norvegicus), O88943; 20 min; hits give low values; B-score at 10 µM; 310,000 compounds, 1.1% hits; AID 2156, 2009;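 active means fluorescence ratio B-score at most minus 3 library SDs, with starting brightness B-score within 2 library SDs, cut at about -5.5 in these data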
Target sequence (O88943 whole entry, looked up): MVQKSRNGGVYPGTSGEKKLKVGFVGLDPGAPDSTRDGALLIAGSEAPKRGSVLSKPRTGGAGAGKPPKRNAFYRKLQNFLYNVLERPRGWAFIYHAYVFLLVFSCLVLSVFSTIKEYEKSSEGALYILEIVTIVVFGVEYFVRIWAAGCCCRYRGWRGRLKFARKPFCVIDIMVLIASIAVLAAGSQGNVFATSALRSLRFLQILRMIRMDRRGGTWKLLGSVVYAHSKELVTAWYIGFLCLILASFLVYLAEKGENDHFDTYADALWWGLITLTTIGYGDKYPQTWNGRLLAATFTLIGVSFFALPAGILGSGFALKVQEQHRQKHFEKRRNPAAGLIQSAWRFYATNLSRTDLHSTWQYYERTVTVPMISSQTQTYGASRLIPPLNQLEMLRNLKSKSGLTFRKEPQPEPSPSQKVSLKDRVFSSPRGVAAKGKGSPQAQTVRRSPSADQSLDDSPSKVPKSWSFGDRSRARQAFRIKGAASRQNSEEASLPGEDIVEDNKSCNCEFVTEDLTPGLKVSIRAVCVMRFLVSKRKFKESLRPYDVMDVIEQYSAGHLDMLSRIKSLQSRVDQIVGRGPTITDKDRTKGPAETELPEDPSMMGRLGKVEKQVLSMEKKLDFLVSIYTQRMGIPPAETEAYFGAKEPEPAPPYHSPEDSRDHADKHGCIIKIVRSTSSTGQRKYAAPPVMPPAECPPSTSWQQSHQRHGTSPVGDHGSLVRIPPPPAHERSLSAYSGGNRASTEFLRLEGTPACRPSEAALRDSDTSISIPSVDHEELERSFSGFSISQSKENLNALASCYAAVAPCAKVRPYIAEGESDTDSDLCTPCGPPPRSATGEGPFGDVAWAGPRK
KCNQ2 enhance – potentiators of rat KCNQ2 potassium channel; Potassium voltage-gated channel subfamily KQT member 2 (Rattus norvegicus), O88943; CHO-K1 KCNQ2, FluxOR thallium flux fluorescence; hits give high values; B-score at 10 µM; 310,000 compounds, 0.54% hits; AID 2239, 2010;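 active means fluorescence ratio B-score at least 3 SD of library B-scores, with initial fluorescence B-score within 3 of them, cut at about 5.3 in these data; same plate scores as AID 2156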;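 further: B-score of peak minus minimum over baseline fluorescence ratio after K+ and Tl+ stimulus; positive B-score means potentiation of KCNQ2 with more thallium influx and brighter signal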
* marks the source's active call; other numbers are inactive results; i = inactive; / = no result shown. Shown are actives, neighbours in structure and some others; about 1.6% of the full set was active somewhere.

SMILES	KCNQ2 block	KCNQ2 enhance
Cc1ccc(C(C[N+](=O)[O-])n2nc(C)cc2C)cc1 (centres undefined)	-7.4*	-7.4
O=C(NCc1ccccc1Cl)c1ccc(CS(=O)Cc2ccc(Cl)cc2)o1 (centres undefined)	i	/
CCOC(=O)N1CCN(C(=O)CN(c2cccc(C)c2)S(=O)(=O)c2ccc(C)cc2)CC1	i	1.1
O=c1c2ccccc2nc(SCc2cccc(F)c2)n1Cc1ccco1	-6.2*	-6.2
CCCn1c(SCC(=O)NC2CCCCC2)nnc1-c1ccco1	i	1
O=C(Nc1ccc2[nH]c(=S)sc2c1)Nc1ccccc1F	i	40*
CCn1nc(C)c(NC(=O)CC23CC4CC(CC(C4)C2)C3)c1C	i	21*
O=C(NCc1ccco1)c1ccc(C(F)(F)F)cc1	i	1
Cc1nnc(SCC(=O)Nc2ccccc2)c2ccccc12	i	/
CCOC(=O)Cn1c(C)[n+](CC(=O)c2ccccc2)c2ccccc21	i	/
Cc1ccsc1/C=N/N1CCN(Cc2ccccc2)CC1	i	0.12
CC(C)c1ccccc1NCC(=O)N1CCN(Cc2ccccc2)CC1	i	/
Cc1ccc(C)c(S(=O)(=O)Nc2ccccc2C(=O)Nc2ccccc2N2CCOCC2)c1	-6*	-6
CCC(=O)c1ccc(OCC(O)CNC(C)c2ccccc2)cc1 (centres undefined)	i	0.04
Cn1c(CNC(=O)c2ccccc2F)cc2ccccc21	i	/
COc1ccc(Cn2nnnc2C(c2cc3cc(C)cc(C)c3[nH]c2=O)N2CCOCC2)cc1 (centres undefined)	-6.7*	-6.7
CC(=O)c1c(C)n(-c2ccccc2)c2ccc(OCC(N)=O)cc12	i	/
Cc1nc(C(=O)Nc2ccc(Cl)cc2Cl)nn1-c1cc(OC(C)C)c(Cl)cc1Cl	i	/
CC(C)c1ccc(NC(=O)C2=NNC(=O)CC2)cc1	i	2
COc1ccc(C(CNC(=O)c2oc3ccc(C)cc3c2C)N2CCCCC2)cc1 (centres undefined)	i	/
C/C(=N\NC(=O)COc1ccccc1-c1ccccc1)c1cccnc1	-6.4*	-6.4
COc1ccnc2c1c(=O)n(Cc1ccc(Cl)cc1Cl)c(=O)n2C	-5.9*	-5.9
COc1ccccc1N1CCN(C(=O)C(C)N(c2ccccc2)S(C)(=O)=O)CC1 (centres undefined)	-5.7*	-5.7
COCCN1CCN(C(=O)C2CCC(=O)N(Cc3cccc(C(F)(F)F)c3)C2)CC1 (centres undefined)	i	1.2
Cc1ccccc1CC1(CO)CCCN(C(=O)CCCN2CCCCC2=O)C1 (centres undefined)	i	/
SMILES	KCNQ2 block	KCNQ2 enhance
CCCCN(C)CC(O)Cn1cc(/C=C/C(=O)c2ccc(OCC)cc2)c2ccccc21 (centres undefined)	-6.7*	-6.7
Cc1coc2c1C(=O)C(=O)c1c-2ccc2c1CCCC2(C)C	i	/
COc1ccc(C(=O)n2cnc3ccccc32)cc1	i	/
CCc1nc(SCC(=O)NC2CC2)c2c(C)c(C)sc2n1	i	1.5
Nc1ncnc2c1cnn2-c1ccccc1	i	1.2
O=C(NCC1CCCO1)c1ccc(NC(=O)c2ccc([N+](=O)[O-])cc2)cc1 (centres undefined)	i	0.46
CC(=O)N1CCN(c2cc(N3CCCC3)c(F)cc2[N+](=O)[O-])CC1	i	/
Cc1ccc(OCc2nnc(SCC(=O)C(C)(C)C)n2Cc2ccco2)cc1	-7*	-7
O=S(=O)(NCCSCc1c(Cl)cccc1Cl)c1ccc2c(c1)OCCO2	-6.8*	-6.8
CCn1ccnc1CN(C)C(=O)C1CCC(=O)N(Cc2cccc(C(F)(F)F)c2)C1 (centres undefined)	i	0.81
CCN(CC(=O)NC1CCCC1)S(=O)(=O)c1ccc(F)cc1	i	0.44
COC(=O)C1=CN(CCOC23CC4CC(CC(C4)C2)C3)C=C(C(=O)OC)C1c1ccsc1	-7.4*	-7.4
O=C(c1nc2ccc(Cl)cn2c1CNCC[C@@H]1C[C@@H]2C=C[C@H]1C2)N1CCCCCCC1	-5.8*	-5.8
O=C(CSc1ccccn1)Nc1nonc1[N+](=O)[O-]	i	/
Cc1ccc(F)cc1NCC(=O)Nc1ccc(Cl)cc1F	i	/
CCOC(=O)c1sc(Nc2nc3c(OC)cccc3s2)nc1C	i	0.13
O=C(O)c1cc(NN=Nc2cccc([N+](=O)[O-])c2)cc([N+](=O)[O-])c1	i	2.6
COc1ccc(S(=O)(=O)Nc2cc3c4c(oc3c3ccccc23)CCCC4=O)cc1	i	/
CC(C)NCC(O)COc1cccc2ccccc12 (centres undefined)	i	/
CC(Sc1nc2cc([N+](=O)[O-])ccc2n1-c1ccc(F)cc1)C(=O)NCc1ccc2c(c1)OCO2 (centres undefined)	-8*	-8
Cn1c(C(=O)N2CCC(C(=O)NCc3ccccc3)CC2)cc2sccc21	i	0.02
CC1CC(C)CN(C(=O)c2ccc3c(c2)N(Cc2ccccc2)CCS3)C1 (centres undefined)	-6.2*	-6.2
Cc1ccc(C(=O)N/N=C(/CC(=O)c2cccs2)C(F)(F)F)cc1	i	13*
CN1/C(=C\C(=O)COC(=O)c2ccc(O)cc2)C(C)(C)c2ccccc21	-6.2*	-6.2
CN(C(=S)NC(=O)/C=C/c1ccc(F)cc1)C1CCCCC1	i	/
SMILES	KCNQ2 block	KCNQ2 enhance
Cc1ccc(NC(=O)c2sccc2SCc2cccc(C(F)(F)F)c2)cc1	-6.8*	-6.8
Cc1ccc(S(=O)(=O)N2CCN(c3nc4ccccc4nc3-n3nc(C)cc3C)CC2)cc1	-6*	-6
CC1Cc2ccccc2N1C(=O)COC(=O)c1ccc(Br)o1 (centres undefined)	i	/
CC(C)c1ccc(/C=C/C(=O)NC2CCCCC2)cc1	i	0.67
O=C(CCNC(=O)c1ccc(Cl)cc1)Nc1ccccc1N1CCCC1	i	0.84
COc1ccccc1S(=O)(=O)Cc1ccc(C(=O)N2CCN(c3ccc(C)cc3)C(C)C2)o1 (centres undefined)	-6.6*	-6.6
O=C(CSc1cccc(C(F)(F)F)c1)NCc1ccccc1	i	16*
CCOC(=O)c1ccc(NS(=O)(=O)c2ccc3c(c2)NC(=O)CCS3)cc1	i	0.5
COc1cccc(-n2c(CN3CCN(c4ccccc4)CC3)nc3ccc([N+](=O)[O-])cc3c2=O)c1	i	/
COc1ccc(OCCN2CCN(C(=O)c3ccc(OC)c(OC)c3)CC2)cc1	i	/
COc1ccccc1NS(=O)(=O)c1cc(C(=O)NCC(C)(C)N2CCOCC2)ccc1C	i	6.7*
O=C(O)c1ccc2c(=O)[nH]c(CCl)nc2c1	i	0.77
Cc1c(Cl)cccc1NC(=O)CSc1ncnc2c1cnn2CCc1ccccc1	i	/
Cc1ccc(S(=O)(=O)N2CCCCC2C(=O)N(C)c2ccccc2)cc1 (centres undefined)	i	0.68
O=C(Nc1cccc([N+](=O)[O-])c1)C1COc2ccccc2O1 (centres undefined)	i	/
COC1Cc2ccccc2N(C(N)=O)c2ccccc21 (centres undefined)	i	/
COc1cccc(NC(=O)c2cccc(S(=O)(=O)N3CCN(Cc4ccccc4)CC3)c2)c1	i	0.68
CC(=O)c1ccccc1NC(=O)CCCNC(=O)c1ccc(Cl)cc1	i	/
O=C(N/N=C/c1ccco1)C1CC1	i	1.2

Assay outcomes: PubChem, Johns Hopkins Ion Channel Center
